Holding throughout (design): scale not given: direction of the effect not stated beside the values
Experiment [1] concerns the target Protein translocase subunit SecA (Escherichia coli (strain K12)) (UniProt P10408). Briefly: Assay to Identify E. coli SecA ATPase Inhibitors. In kind it is functional. The conditions noted are these: 30 µM.
Experiment [2] concerns the target T1, Ubiquitin-activating enzyme e1, putative (Leishmania donovani (strain BPK282A1)) (UniProt E9BSI1).
T1 sequence (whole entry): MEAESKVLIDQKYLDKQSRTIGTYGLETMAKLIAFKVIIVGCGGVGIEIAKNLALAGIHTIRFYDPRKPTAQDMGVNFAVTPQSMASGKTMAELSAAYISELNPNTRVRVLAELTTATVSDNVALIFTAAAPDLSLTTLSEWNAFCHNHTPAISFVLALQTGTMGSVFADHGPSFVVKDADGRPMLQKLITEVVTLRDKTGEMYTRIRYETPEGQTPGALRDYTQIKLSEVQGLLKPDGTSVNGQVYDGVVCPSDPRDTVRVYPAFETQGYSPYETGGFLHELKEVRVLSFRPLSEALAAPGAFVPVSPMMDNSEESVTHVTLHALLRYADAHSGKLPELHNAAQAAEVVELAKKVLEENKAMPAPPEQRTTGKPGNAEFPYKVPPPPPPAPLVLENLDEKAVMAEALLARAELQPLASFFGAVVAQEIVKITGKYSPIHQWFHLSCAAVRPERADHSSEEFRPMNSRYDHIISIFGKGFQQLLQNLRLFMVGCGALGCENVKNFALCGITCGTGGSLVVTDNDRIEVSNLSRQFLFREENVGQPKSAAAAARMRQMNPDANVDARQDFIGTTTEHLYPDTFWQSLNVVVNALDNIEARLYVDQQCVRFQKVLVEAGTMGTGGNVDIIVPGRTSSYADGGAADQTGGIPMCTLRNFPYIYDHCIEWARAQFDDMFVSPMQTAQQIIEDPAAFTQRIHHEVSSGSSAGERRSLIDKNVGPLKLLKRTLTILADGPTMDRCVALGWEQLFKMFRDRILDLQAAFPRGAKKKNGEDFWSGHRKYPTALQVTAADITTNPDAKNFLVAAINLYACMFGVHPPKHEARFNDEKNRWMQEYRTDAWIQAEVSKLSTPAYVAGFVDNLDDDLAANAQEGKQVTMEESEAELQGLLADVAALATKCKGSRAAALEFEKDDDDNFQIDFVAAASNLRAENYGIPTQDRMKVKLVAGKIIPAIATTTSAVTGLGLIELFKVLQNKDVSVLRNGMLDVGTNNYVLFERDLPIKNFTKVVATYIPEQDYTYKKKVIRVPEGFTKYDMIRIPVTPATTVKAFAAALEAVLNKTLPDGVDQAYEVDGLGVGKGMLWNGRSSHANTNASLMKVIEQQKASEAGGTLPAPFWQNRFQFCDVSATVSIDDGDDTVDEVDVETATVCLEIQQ
Description: Leishmania donovani Ubiquitin Activating Enzyme (LdE1). It is filed as functional. The note with it: 30 µM.

In experiment [3] the target is AMP-activated protein kinase, AMPK (Homo sapiens) (UniProt P54646+O43741+P54619+Q9UGJ0+Q9Y478+Q13131+Q9UGI9). Briefly: AMP-dependent Kinase enzyme assay. An in vitro enzyme assay that detects ADP turnover that is directly proportional to AMPK activity. This uses naive AMPK that is activated during the assay with MK-8722. It is filed as functional. The note with it: 30 µM.

Experiment [4] deals with Sialic acid-binding Ig-like lectin 9 (Homo sapiens) (UniProt Q9Y336). Description: Hs-Siglec9 ALPHAscreen SOP 20170721. The note with it: 10 µM. In general terms: In Alpha technology, singlet oxygen from a donor bead excites a nearby acceptor bead.
Experiment [5] relates to Trypanosoma cruzi. Description: Trypanosoma cruzi phosphomannomutase and mannose-1-phosphate guanylyltransferase assay. It is filed as functional. The conditions noted are these: 10 µM.
For experiment [6], the target named is T2, Arginase-2, mitochondrial (Homo sapiens) (UniProt P78540).
T2 sequence (whole entry): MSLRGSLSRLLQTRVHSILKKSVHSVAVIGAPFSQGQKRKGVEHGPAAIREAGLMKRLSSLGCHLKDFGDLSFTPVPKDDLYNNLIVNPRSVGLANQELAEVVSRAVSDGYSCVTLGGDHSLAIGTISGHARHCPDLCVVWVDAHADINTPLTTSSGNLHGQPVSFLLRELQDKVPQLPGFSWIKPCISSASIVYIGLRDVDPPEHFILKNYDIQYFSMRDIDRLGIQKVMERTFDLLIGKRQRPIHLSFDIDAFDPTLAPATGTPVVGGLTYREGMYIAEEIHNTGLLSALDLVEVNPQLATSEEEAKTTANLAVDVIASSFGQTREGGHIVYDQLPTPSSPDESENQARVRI
Description: in vitro enzyme assay to detect the production of urea directly proportional to the activity of Arginase II. Further: in the data most compounds retested in dose-response had high values. It is filed as functional. The conditions noted are these: 33.3 µM.

The target in experiment [7] is T3, Proteasome subunit beta (Trypanosoma cruzi) (UniProt O96673).
T3 sequence (whole entry): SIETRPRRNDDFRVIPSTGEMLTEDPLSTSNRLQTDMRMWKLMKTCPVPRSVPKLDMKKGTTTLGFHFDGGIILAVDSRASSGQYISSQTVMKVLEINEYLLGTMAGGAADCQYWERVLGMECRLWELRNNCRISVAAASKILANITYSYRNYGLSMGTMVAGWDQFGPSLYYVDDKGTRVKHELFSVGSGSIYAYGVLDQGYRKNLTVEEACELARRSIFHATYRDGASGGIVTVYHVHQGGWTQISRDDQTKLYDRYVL
Briefly: Trypanosoma cruzi proteasome chymotrypsin-like activity (TcProtChymo) assay. Further: in the data most compounds retested in dose-response had high values. In kind it is functional. The conditions noted are these: 9.37 µM.

The species entered for experiment [8] is Homo sapiens. Briefly: To identify inhibition of the IFN signalling (Jak-Stat) pathway via expression of an eGFP reporter gene under the control of an IFN-stimulated response element (ISRE) containing MxA promoter. The conditions noted are these: 30 µM. In kind it is functional. On the technique in general: In a reporter assay the amount or activity of a reporter protein is the signal.

Experiment [9] addresses T4, Tyrosyl-tRNA synthetase, putative (Trypanosoma cruzi (strain CL Brener)) (UniProt Q4DSP6).
T4 sequence (whole entry): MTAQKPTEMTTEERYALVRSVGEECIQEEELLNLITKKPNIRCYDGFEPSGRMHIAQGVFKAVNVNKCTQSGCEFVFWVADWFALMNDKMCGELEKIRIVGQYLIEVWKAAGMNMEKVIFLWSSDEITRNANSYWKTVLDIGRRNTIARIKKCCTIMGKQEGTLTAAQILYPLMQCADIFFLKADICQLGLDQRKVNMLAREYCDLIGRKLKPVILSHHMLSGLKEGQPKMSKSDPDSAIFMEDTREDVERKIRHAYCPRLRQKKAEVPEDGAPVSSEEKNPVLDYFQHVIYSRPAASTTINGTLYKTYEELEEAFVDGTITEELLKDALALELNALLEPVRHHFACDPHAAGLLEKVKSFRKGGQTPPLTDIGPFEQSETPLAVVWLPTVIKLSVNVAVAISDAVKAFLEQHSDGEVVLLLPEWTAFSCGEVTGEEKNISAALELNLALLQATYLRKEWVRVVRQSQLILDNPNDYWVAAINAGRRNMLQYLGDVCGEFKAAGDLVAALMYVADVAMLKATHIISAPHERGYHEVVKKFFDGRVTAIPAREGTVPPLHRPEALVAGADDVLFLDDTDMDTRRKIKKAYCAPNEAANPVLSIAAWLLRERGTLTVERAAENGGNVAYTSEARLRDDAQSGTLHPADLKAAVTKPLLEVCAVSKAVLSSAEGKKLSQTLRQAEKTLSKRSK
Briefly: Trypanosoma cruzi tyrosyl tRNA synthetase (TcYRS) _High Tyrosine SOP. Further: in the data most compounds retested in dose-response had high values. It is filed as functional. The conditions noted are these: 30 µM.

Experiment [10] deals with T4, Tyrosyl-tRNA synthetase, putative (Trypanosoma cruzi (strain CL Brener)). Description: Trypanosoma cruzi tyrosyl tRNA synthetase (TcYRS) SOP. The note with it: 30 µM. In kind it is functional.
Experiment [11] has as its target Chromo domain-containing protein 1 (Saccharomyces cerevisiae (strain ATCC 204508 / S288c) (Baker's yeast)) (UniProt P32657). Description: ScCHD-1 Enzyme Inhibition Assay. Further: in the data most compounds retested in dose-response had high values. The note with it: 30 µM. It is filed as functional.

Structures are written as SMILES. For some of these results: Entries with a potency or affinity are not part of this list.

Protein translocase subunit SecA (Escherichia coli (strain K12)), sequence (P10408 whole entry): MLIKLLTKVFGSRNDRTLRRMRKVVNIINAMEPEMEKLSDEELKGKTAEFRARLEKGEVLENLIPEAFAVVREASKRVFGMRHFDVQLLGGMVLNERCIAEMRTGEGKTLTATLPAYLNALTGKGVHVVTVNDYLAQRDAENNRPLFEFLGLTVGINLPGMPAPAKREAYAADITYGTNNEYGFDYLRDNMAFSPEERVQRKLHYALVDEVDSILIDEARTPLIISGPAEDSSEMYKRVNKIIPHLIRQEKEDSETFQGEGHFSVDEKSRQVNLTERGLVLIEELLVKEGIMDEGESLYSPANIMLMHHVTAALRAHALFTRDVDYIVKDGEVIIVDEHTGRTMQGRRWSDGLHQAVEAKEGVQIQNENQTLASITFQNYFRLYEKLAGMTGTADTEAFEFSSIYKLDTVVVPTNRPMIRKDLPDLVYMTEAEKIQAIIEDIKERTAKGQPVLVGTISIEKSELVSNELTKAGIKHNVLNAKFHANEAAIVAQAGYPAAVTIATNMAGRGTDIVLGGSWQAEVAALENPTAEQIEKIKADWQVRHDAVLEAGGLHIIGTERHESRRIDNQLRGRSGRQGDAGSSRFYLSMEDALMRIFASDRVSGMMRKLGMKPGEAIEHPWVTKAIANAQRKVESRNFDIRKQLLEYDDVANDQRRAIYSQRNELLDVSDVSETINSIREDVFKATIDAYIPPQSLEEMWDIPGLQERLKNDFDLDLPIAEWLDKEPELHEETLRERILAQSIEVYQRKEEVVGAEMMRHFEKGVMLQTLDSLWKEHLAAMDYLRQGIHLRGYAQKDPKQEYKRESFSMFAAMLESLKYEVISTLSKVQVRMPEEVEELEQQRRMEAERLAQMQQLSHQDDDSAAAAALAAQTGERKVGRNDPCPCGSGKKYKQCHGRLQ
Chromo domain-containing protein 1 (Saccharomyces cerevisiae (strain ATCC 204508 / S288c) (Baker's yeast)), sequence (P32657 whole entry, the tested form may be a part): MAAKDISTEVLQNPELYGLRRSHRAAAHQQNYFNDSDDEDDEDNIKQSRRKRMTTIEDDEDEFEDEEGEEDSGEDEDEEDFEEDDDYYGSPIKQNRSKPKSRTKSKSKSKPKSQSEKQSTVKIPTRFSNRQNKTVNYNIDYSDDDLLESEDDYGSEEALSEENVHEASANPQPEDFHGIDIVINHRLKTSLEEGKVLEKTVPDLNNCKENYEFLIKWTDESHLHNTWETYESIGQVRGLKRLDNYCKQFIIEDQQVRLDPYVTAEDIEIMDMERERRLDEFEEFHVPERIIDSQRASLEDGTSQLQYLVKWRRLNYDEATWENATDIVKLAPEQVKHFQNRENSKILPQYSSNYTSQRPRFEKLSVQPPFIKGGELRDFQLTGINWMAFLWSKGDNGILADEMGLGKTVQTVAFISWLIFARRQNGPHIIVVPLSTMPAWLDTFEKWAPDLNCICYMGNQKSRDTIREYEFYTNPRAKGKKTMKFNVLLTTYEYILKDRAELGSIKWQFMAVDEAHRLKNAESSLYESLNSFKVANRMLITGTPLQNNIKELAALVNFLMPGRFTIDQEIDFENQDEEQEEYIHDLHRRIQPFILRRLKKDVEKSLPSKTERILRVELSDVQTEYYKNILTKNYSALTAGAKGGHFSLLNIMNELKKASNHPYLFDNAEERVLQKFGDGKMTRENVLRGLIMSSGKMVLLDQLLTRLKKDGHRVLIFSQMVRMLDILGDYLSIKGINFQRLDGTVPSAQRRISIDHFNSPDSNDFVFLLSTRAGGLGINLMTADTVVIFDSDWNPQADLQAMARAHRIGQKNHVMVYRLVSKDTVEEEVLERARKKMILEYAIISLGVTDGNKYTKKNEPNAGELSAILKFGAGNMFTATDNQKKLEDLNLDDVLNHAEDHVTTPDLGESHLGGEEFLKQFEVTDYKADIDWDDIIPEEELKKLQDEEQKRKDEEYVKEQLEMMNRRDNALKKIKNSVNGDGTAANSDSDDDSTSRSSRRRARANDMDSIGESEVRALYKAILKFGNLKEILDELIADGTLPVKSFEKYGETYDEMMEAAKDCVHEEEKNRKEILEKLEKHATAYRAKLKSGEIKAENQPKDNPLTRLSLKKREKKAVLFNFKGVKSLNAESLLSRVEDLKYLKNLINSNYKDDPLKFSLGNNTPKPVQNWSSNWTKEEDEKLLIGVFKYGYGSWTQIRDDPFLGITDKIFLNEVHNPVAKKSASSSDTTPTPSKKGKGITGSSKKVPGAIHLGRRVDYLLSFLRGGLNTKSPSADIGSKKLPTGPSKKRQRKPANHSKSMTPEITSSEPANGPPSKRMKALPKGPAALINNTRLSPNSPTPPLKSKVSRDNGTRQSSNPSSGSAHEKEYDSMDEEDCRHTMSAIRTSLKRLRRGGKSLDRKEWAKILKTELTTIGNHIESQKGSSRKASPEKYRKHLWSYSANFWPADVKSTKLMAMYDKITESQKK
Sialic acid-binding Ig-like lectin 9 (Homo sapiens), sequence (Q9Y336 whole entry): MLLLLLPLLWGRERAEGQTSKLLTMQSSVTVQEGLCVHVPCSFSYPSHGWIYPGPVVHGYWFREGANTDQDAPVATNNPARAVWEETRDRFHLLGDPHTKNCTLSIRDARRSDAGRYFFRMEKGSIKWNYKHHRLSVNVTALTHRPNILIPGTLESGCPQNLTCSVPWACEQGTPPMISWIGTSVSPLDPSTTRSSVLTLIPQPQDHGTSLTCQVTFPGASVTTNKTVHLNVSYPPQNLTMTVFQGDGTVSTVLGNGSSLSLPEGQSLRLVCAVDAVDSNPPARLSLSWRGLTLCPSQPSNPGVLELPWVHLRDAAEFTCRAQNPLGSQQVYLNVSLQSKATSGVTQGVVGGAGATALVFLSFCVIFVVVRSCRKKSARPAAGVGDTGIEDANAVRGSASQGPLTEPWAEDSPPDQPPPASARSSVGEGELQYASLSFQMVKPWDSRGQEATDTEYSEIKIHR

Consider `Cn1nc(C2CCCN(Cc3ccsc3)C2)c2nccnc21` (stereo unspecified), for which the Percent Effect in [1] was -0.97%; in experiment [2], 9.46%; in experiment [3] it was 11.9%; in experiment [4], -2.94%; in [5] it was -2.37%; in experiment [6], -0.696%. The Percent Effect in [7] was 4.68%; in experiment [8], 3.34%; in experiment [9] it was 1.07%; in experiment [10], 6.49%; in experiment [11] it was -19.8%.
Consider `COc1ccccc1OCC(=O)NS(=O)(=O)c1ccccc1F`, for which the Percent Effect is -3.52% in experiment [1]; 13.5% in experiment [2]; -3.34% in experiment [3]; 25.9% in experiment [4]; 4.44% in [5]; -0.952% in experiment [6]. Moreover, the Percent Effect is 11.9% in experiment [7]; 6.7% in experiment [8]; 2.65% in experiment [9]; 9.76% in experiment [10]; -10.8% in experiment [11].
Consider `O=C(CSc1nc2c(cnn2CCO)c(=O)[nH]1)N1CCCCCC1`, for which the Percent Effect in [1] was 1.99%; in [2] it was 8.22%; in experiment [3], -8.26%; in experiment [4], 4.22%; in experiment [5], -3.33%; in experiment [6], 3.18%. Also, the Percent Effect is 11.4% in [7]; 14.3% in experiment [8]; 4.3% in [9]; 10% in experiment [10]; -2.48% in [11].
With `CC(C)CCn1c(=O)nc2n1C(=O)N(c1ccc(F)cc1)C2`, the Percent Effect was -5.09% in [1]; -2.63% in [2]; 10.5% in [3]; -4.96% in experiment [4]; -1.46% in [5]; -10.7% in [6]. In addition, the Percent Effect in experiment [7] was 12.4%; in experiment [8], 13.5%; in experiment [9], -2.13%; in [10] it was -10.4%; in [11], 15.2%.
For `O=C(N1CCCC1)N1CCN(CC2CC2)c2ncccc2C1`, the Percent Effect in [1] was -3.07%; in experiment [2], 5.33%; in [3], 8.78%; in experiment [4], -0.324%; in [5] it was -6.69%; in experiment [6], 7.69%. Also, the Percent Effect in [7] is 21.8%; in experiment [8], 10.6%; in experiment [9], 4.25%; in [10] it was 1.28%; in experiment [11], -4.2%.
With `O=C(c1n[nH]c2ccccc12)N1CCCC1c1noc(C2CC2)n1` (stereo unspecified), the Percent Effect in experiment [1] was -4.36%; in experiment [2], 7.59%; in experiment [3] it was -0.141%; in experiment [4], 0.249%; in [5], 8.4%; in experiment [6], 5.32%. In addition, the Percent Effect in experiment [7] was 1.39%; in [8] it was -4.43%; in [9], 4.43%; in [10] it was 13.9%; in experiment [11] it was -5.81%.
In the case of `CCN(Cc1nc2c(cnn2C)c(=O)[nH]1)c1cccc(Cl)c1`, the Percent Effect was -2.52% in experiment [1]; 10.4% in experiment [2]; 4.11% in [3]; -5.62% in [4]; 1.27% in experiment [5]; 0.632% in [6]. Further, the Percent Effect was 14.3% in experiment [7]; 16.2% in experiment [8]; 1.91% in [9]; 14.1% in [10]; -9.43% in experiment [11].
`CC(C)CNC(=O)[C@H]1CCS(=O)(=O)[C@@H]2CN(Cc3cccc(Cl)c3)C[C@H]12`: the Percent Effect was -8.49% in experiment [1]; 0% in [2]; 6.38% in experiment [3]; 3.48% in experiment [4]; -2.15% in [5]; 0% in experiment [6]. Further, the Percent Effect in experiment [7] was 12.3%; in experiment [8], 12.5%; in experiment [9] it was 3.96%; in experiment [10], 1.22%; in experiment [11], 3.36%.
For `Cc1cnn(CCC(=O)N2CCOC(c3nc(C(C)(C)C)n[nH]3)C2)c1` (stereo unspecified), the Percent Effect in experiment [1] is -3.54%; in experiment [2], -6.94%; in experiment [3] it was 7.25%; in experiment [4], 3.02%; in [5], -3.6%; in [6] it was -0.883%. Further, the Percent Effect was 5.26% in [7]; 20.6% in [8]; -1.05% in experiment [9]; -10.3% in [10]; -1.3% in experiment [11].
In the case of `COC[C@]12COC[C@H]1CN(Cc1cc(OC)cc(OC)c1)C2`, the Percent Effect in experiment [1] was -2.64%; in experiment [2] it was 2.7%; in experiment [3], -1.96%; in experiment [4], 2.27%; in [5], 4.59%; in experiment [6] it was 6.05%. Also, the Percent Effect is 11.2% in experiment [7]; -4.13% in experiment [8]; 1.08% in [9]; 7.69% in [10]; 2.95% in [11].
As for `CC(Cc1ccco1)NC(=O)Nc1cnn(CC(N)=O)c1` (stereo unspecified), the Percent Effect was 1.02% in experiment [1]; 6.33% in [2]; 5.31% in experiment [3]; 0.769% in experiment [4]; -6.67% in experiment [5]; 2.8% in experiment [6]. Also, the Percent Effect was 11% in experiment [7]; 9.49% in experiment [8]; 4.17% in experiment [9]; 7.59% in experiment [10]; -2.83% in experiment [11].
